Measured values taken from PubChem BioAssay (NCATS).
Records with an inconclusive call do not appear. Unmarked numbers belong to inactive results. The source made the active and inactive calls. Calls come from the whole dose curve; as a rule, active = well fitted curve in the direction sought with a large enough effect; inconclusive = small, poorly fitted or top-dose-only effect, or another doubt; inactive = no such curve, though single readings can be large; an effect the other way counts as inactive or inconclusive.

Target: Rap guanine nucleotide exchange factor 3 (Homo sapiens) (UniProt O95398)
Test: Counterscreen qHTS for antagonist of cAMP-regulated guanine nucleotide exchange factor 3 (EPAC1) (AID 1645888);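 for activity change, negative = inhibition: fluorescence loss as bound BODIPY-GDP is released from Rap1B; % of control where 0% means no effect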
Details: Rap1B-BODIPY-GDP nucleotide exchange, fluorescence; series mostly up to 154 µM; activity change, negative = inhibition: at the top concentration
In short: (§1)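 Rap1B–BODIPY-GDP (250 nM) with 50 uM GDP; compounds pin-transferred to 9.74 nM–152 uM final (activator) or from 7.32 nM upwards (inhibitor). Fluorescence Ex/Em 480/540 nm read at 5 and 30 min, then after adding cAMP or buffer, at room temperature.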
Potency is the fitted concentration of half-maximal effect.

Rap guanine nucleotide exchange factor 3 (Homo sapiens), sequence (O95398 whole entry, looked up): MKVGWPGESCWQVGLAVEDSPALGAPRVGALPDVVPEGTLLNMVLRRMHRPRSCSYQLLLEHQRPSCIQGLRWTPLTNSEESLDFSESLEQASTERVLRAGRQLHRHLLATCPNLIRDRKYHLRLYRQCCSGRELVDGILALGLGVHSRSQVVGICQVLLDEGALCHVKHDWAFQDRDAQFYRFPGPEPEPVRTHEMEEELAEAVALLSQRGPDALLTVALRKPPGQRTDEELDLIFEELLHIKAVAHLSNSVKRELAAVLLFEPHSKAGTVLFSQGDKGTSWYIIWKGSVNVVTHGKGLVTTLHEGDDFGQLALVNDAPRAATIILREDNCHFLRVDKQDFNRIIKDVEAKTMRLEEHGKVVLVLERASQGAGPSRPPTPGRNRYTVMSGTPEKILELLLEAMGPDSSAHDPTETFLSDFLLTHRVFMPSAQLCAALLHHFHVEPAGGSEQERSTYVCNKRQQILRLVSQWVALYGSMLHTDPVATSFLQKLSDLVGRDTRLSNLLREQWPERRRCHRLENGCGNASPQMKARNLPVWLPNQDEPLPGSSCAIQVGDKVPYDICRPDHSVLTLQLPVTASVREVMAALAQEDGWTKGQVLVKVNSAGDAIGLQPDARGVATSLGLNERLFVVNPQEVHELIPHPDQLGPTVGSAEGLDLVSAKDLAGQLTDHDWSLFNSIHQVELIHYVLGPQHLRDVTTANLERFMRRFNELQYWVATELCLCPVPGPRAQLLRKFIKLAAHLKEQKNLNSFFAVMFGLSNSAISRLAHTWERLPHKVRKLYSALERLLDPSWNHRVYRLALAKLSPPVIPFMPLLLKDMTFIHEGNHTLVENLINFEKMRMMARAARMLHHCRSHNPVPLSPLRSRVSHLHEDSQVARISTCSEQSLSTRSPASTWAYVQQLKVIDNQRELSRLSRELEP

SMILES	activity change, negative = inhibition	Potency
O=C(O)c1ccc(Nc2nc(-c3cc4ccccc4oc3=O)cs2)cc1O	-3.53%	
Cc1cc(C(=O)CCC(=O)N2CCN(S(=O)(=O)c3ccccc3)CC2)c(C)s1	-3.54%	
OCc1ccc(-c2ccccc2)c(-c2ccccc2)c1	-10.5%	
CC1CCN(c2ccc3c(c2)S(=O)(=O)c2cccc(C(=O)NC[C@@H]4CCCO4)c2C3=O)CC1	-5.04%	
N#Cc1ccc(CSc2nc(N)cc(N)n2)cc1	-15.9%	
COCCn1c(-c2ccc(OC)cc2)c(-c2ccc(OC)cc2)oc1=O	5.41%	
CCOC(=O)c1cc(-c2ccc(/C=C3/C(=O)N(c4ccc(C(=O)O)cc4)N=C3C)o2)ccc1Cl	-22.8%	
CCN(CC)C1=CC2=CC(=C(C#N)C#N)CCC2CC1 (configuration not stated)	430%	
N=C1/C(=C\c2ccc(-c3cccc(C(=O)O)c3)o2)C(=O)N=C2SC=C(c3ccccc3)N12	4.85%	
COc1cccc2c1C(=O)c1c(O)c3c(c(O)c1C2=O)CC(O)(C(C)=O)CC3OC1CC(N(C)C)C(O)C(C)O1 (configuration not stated)	80.1% [at 30.8 µM]	
COc1cc2cc(Oc3ccc4ccc(=O)oc4c3)c(=O)oc2cc1O	-3.83% [at 30.8 µM]	
CC(=O)OCCn1c2nc(=O)[nH]c(=O)c-2nc2cc(C)c(C)cc21		100 µM (active)
CCOc1ccccc1CN(CCc1ccc2c(c1)OCO2)Cc1ccccn1	2.25% [at 30.8 µM]	
Cc1cc2nc3c(=O)n(Cc4ccccc4)c(=O)[nH]c3nc2cc1N	0.816% [at 30.8 µM]	
O=C(c1cc(Cl)ccc1Cl)N1CCc2ccccc21	5.29%	
CC(=O)N1CCc2nc3sc(C(=O)c4ccc(F)cc4)c(N)c3c(C(F)(F)F)c2C1	37.6%	
CC1CCCN(C(=O)c2ccc(-c3ccccc3Cl)o2)C1 (configuration not stated)	3.93%	

SMILES	activity change, negative = inhibition	Potency
COc1cccc(CNc2cccc3cccnc23)c1O	23.6%	
O=S(=O)(c1ccc2[nH]c3c(c2c1)CCCC3)N1CCCCC1	0.728%	
COc1cccc(/C=N/Nc2ccc(S(=O)(=O)Nc3ccccc3C(=O)O)cc2[N+](=O)[O-])c1O	-5.08% [at 30.8 µM]	
CCOC(=O)c1ccc(/C=C2/C=C(c3ccccc3)N(c3ccc(Cl)c(C(=O)O)c3)C2=O)cc1	16%	
S=C(Nc1ccc2nsnc2c1)NC1CCCCC1	25.9%	
Oc1ccc(Br)cc1CNc1cccc2cccnc12	-5.73%	
COc1ccc(O)c(C(c2c(C)[nH][nH]c2=O)c2c(C)[nH][nH]c2=O)c1	33.4%	
Cc1cc2nc3c(=O)[nH]c(=O)[nH]c3nc2c([N+](=O)[O-])c1N	46.9%	
O=C(N/N=C/c1ccc(OC(=O)c2ccccc2Cl)cc1)c1cc(O)cc(O)c1	14.9%	
Brc1ccccc1Cn1c(-c2cncs2)nc2ccccc21	31.1%	
Cc1cccc(C)c1NC(=O)CN1C(=O)S/C(=C\c2cccn2-c2cccc(C(=O)O)c2)C1=O	8.81%	
O/N=C(/c1ccc(F)cc1)C1CC1c1c(F)cccc1Cl (configuration not stated)	-27.6%	
COc1ccccc1Oc1nc(-c2cccnc2)nc2ccccc12	11.9%	
COc1cccc(Cn2c(=O)c3ccccc3n3nc(C)cc23)c1	48.4%	
CCOC(=O)[C@H]1[C@H]2COc3ccc(C)cc3[C@@H]2N2C(=O)c3ccc(C)cc3NC(=O)[C@@]12C	7.68%	
CN(C)c1ccc(/C=C(/C(=O)c2ccc(Cl)cc2Cl)n2cncn2)cc1	79.3%	

Target: Rap guanine nucleotide exchange factor 3 (Homo sapiens) (UniProt O95398)
Test: Counterscreen qHTS for agonist of cAMP-regulated guanine nucleotide exchange factor 3 (EPAC1) (AID 1645889); note: nearly all actives have a fitted effect of over 40% in size; for activation: % of control where 0% means no effect
Details: EPAC1 Rap1B-BODIPY-GDP exchange, fluorescence; series mostly up to 154 µM; activation: at the top concentration
In short: as §1

SMILES	Potency	activation
CCCCN(C)C1=CC2=CC(=C(C#N)C#N)CCC2CC1 (configuration not stated)	39.8 µM (active)	
Cc1cc(C(=O)CCC(=O)N2CCN(S(=O)(=O)c3ccccc3)CC2)c(C)s1		12.3%
N#Cc1ccc(CSc2nc(N)cc(N)n2)cc1		12.7%
CCOC(=O)c1cc(-c2ccc(/C=C3/C(=O)N(c4ccc(C(=O)O)cc4)N=C3C)o2)ccc1Cl		13%
CCN(CC)C1=CC2=CC(=C(C#N)C#N)CCC2CC1 (configuration not stated)	25.1 µM (active)	
CC1(Cc2cc(Cl)ccc2C(F)(F)F)C(=O)Nc2c(Cl)cccc21 (configuration not stated)		15%
N=C1/C(=C\c2ccc(-c3cccc(C(=O)O)c3)o2)C(=O)N=C2SC=C(c3ccccc3)N12		23.2%
COc1cc(/C=C2\SC(=Nc3ccccc3)N(CCc3c[nH]c4ccccc34)C2=O)ccc1OC(C)C(=O)O (configuration not stated)		14.7%
CN(C)/C=C1\C=C2C(=O)c3ccccc3N2C1=O	10 µM (active)	
COc1cccc(/C=N/Nc2ccc(S(=O)(=O)Nc3ccccc3C(=O)O)cc2[N+](=O)[O-])c1O		20% [at 30.8 µM]
Cc1cc2nc3c(=O)[nH]c(=O)[nH]c3nc2c([N+](=O)[O-])c1N	56.2 µM (active)	
Cc1cccc(C)c1NC(=O)CN1C(=O)S/C(=C\c2cccn2-c2cccc(C(=O)O)c2)C1=O		18.6%
CN(C)c1ccc(/C=C(/C(=O)c2ccc(Cl)cc2Cl)n2cncn2)cc1	70.8 µM (active)	
CCN(CC)CCCC(C)n1c2nc(=O)[nH]c(=O)c-2nc2cc(Cl)ccc21 (configuration not stated)	63.1 µM (active)	
